# Results from PubChem BioAssay AID1159506 (National Center for Advancing Translational Sciences (NCATS), 2015).
# The full ranking holds about 59,000 sequences; the median of the read-out is about -0.00055, and the lowest 2% start at about -2. Shown is part of a subset that was picked to be rich in the lowest values.
# Experiment: Identification of proteins required for the processing of the EWS-FLI1 nascent transcript;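 also: robust z of luciferase light less the median z of siRNAs with the same seed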
# Conditions: TC32 Ewing sarcoma NR0B1-luc vs CMV-luc (EWS-FLI1 target promoter against control promoter), 48 h; screened at 20 nM (by protocol)
# Summary of the method: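 Readout: OneGlo luminescence, 48 h post-transfection, TC32-NR0B1-luc vs TC32-CMV-luc in parallel. siRNA 20 nM final, RNAiMax lipid, 600 cells/well; z-score-MAD transformed, then seed-adjusted.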
row,Sequence,seed-corrected z-score
1,UUAACAUGCAAGAAAUGUC against SPO11,2.19
2,AACGUGUCACCACAUAUGG against MAPK10,-2.05
3,AAACGAUCAUGGUCUCUGC against COPA,-3.42
4,UGUAUACAAAGAGACAAUC against TAS2R5,0.728
5,UUGUGGAACAUCAUGUCUU against ADCY6,1.34
6,UACAUAGUAAACUCGCCCG against ITCH,0.22
7,UCCUGCUUUAUAACUAGCC against ZNF621,-4.33
8,ACUUUUUACCUCCUCAUUC against OR4E2,1.72
9,UUAGUGUGAAUAGUGAUUU against PODXL,0.827
10,UGGGUUCUCAGGAACGGGU against PNKD,1.76
11,AUUAACAUAAUCUUGAUCC against CCNL2,-4.87
12,UACGGGUGCAGUAGUGGUG against RGR,-0.158
13,UAAUCGUUGGGAUCCAGUC against PCDHA13,0.188
14,UACUGGUCAAUCGCUGUUC against CEP192,-0.996
15,UGGAUAGCGGUCCUCAUCC against IL17C,1
16,UUGGAGAUCAAUCCAGCCU against CBFB,0.537
17,UUCAGUUCUAGAGGUCUGC against TMEM53,-0.0791
18,AUUCUUACAAUCUAAAGGC against SUPT7L,0.435
19,UUUGCUCCCACCAAAUACC against KLHDC1,1.18
20,UCGCUUUCCUCCAGGGUAC against GNRH2,-0.382
21,UAUGUAUCUACCCAUCCGC against ATG3,-1.27

row,Sequence,seed-corrected z-score
1,UCGUUUCUGUGCUCCGUCC against PCP2,0.0855
2,UCACUAAUAGGAUCUUCGC against RAB3GAP1,0.413
3,AGUAGAUACAGCUUCUUUC against CCDC50,-0.915
4,UGUCGUACCAGUCGGACCA against TAC1,-2.02
5,UACGUUAGGACGGCUCAGG against RLTPR,-1.06
6,UGUAUUACAAUAUUCCUUC against LACE1,-0.00635
7,AAAUGGUCCAGCAAAUUCU against NPPA,0.589
8,UGUCCAUGAAAUUUCUCUG against ARL2BP,1.12
9,UUUUCAUUUACGGAACCCG against SMOC2,0.202
10,UCCAAGUUCACGAAGAUUU against MMD,0.344
11,UGGUUGUUUAAGUCGACUG against USP33,-2.43
12,UUGGGUGUCAGGAUCUCGU against MYH14,-2.4
13,UCAUUUUCCUCAUAGGUGC against LAMB2,-0.564
14,AUAUGACCUACUACCAUCC against LURAP1,0.3
15,AAAGUCUCCAGUUAAUAGC against MRPL46,1.41
16,UUAGGUCUCUGAAGUUUUC against NUTM2A-AS1,-0.188
17,AACCUUUAACUUGUGCUCC against ELAC2,0.641
18,UUUCGAGUUUCAAUGCUCC against SEC31A,0.675
19,UCCGGUCAAACUUAGUGCC against AQR,-3.37
20,UAAGCGUAUCUGGAAUUAC against UGCG,0.00222
21,AAAUGUUCACCUGUCUUCU against RPS4Y1,-0.188

row,Sequence,seed-corrected z-score
1,UGUUCUUUAAGCCUUUCCA against BLOC1S5,-0.0488
2,UAUAGGUCAGGCAACCUUG against ATP11AUN,-0.763
3,UGCAGUUUGACGGUGCCUC against TMEM204,-0.467
4,UAAAUGACAGAAGCCGUUG against SUCLG1,-0.0373
5,AUUGAUGUAAUCUCCGUCC against PTPN7,-1.34
6,ACAGGCUUUAUCAUACUGC against ZXDC,-0.245
7,UGCUUUGUCGUAAUCUUCC against UNC45A,-0.29
8,UAGGCAAACAUGCACCUGG against POLG,-0.765
9,UUCCGGAUCAGAUCAUGGG against FAM118A,-0.123
10,UAGGUCUUAGGAGUCAUCU against RPL9P25,-2.06
11,UUUCCUUCCAACUCUGCGC against ZNF835,-1.63
12,UUUCUGACCACGUCUAGCA against PEX11B,0.368
13,UAAGACUCAAAGUUCCCAG against LOC642502,-0.393
14,UAAUGGGCACGAAUGACGG against ST8SIA3,0.274
15,UCCUUUACCGAUUUCAGUU against XRCC3,-0.609
16,UUUCCCAUCCUUAAAGAGC against PTGS1,-0.201
17,UUCUUGACUAUCUUCAUCU against CBX4,-0.275
18,UUUCGAACACGAAACAUUC against LOC340089,-0.0497
19,UACAGGGUCAGGGAGAGGU against PTPN6,-2.18
20,AAACUUGUUUCUGCACAUG against OR2F1,1.3
21,UUUGGAGCAAGUAAUCCCU against ATP5SL,0.0327

row,Sequence,seed-corrected z-score
1,AAAGCGAGCACUGCGGAUC against CCDC102A,-0.304
2,UUCGUUCCAACAUAGGCUG against AGBL1,-2.49
3,UAACAGCGAAUUCCAAGGC against ZBTB12,-2.07
4,UGCUUUGCAAUGAUCUCUC against HNRNPM,-2.32
5,AUCGCUAAGACGGUGAUCC against EIF4ENIF1,-0.0436
6,AGCUUUUCCAAAACCGUGC against NGDN,2.14
7,UUAGUCUUCCCGGAUUGCC against ADAR,0.696
8,UUCCUUCCAGCUGUAGGCC against CHRM1,-2.17
9,UUUGGAGCCGAAAGCAUUG against TBX4,-0.381
10,UGUUAGCUCAGUCACGUAG against GBP7,0.141
11,UGUGGAUUCGCAUUCGUGC against WNT10B,-0.172
12,UUGAGUCCAAUGUCCACUC against TBC1D9B,-0.454
13,UUGGGUCAAUCCAUUUCUC against C10orf55,0.749
14,CAAUACUCCAGCAUCAGGC against OPA3,-2.35
15,AAGGUGGUAGGCACUUUGG against MAVS,-2.67
16,UUGUCAAACAGGACUGAGU against AZIN2,-0.00443
17,ACACCAGUGAUUACUGUGC against FLJ44635,-0.245
18,UAACAUACUGGUCCCAUUG against PCTP,-1.08
19,UGAUUUCUGACCUCCAUUC against TMEM43,1.18
20,CAAGUCAUGCCAGCACUGG against LOC645852,0.383
21,UAUCUUUAUCAAAACCUCG against EFCAB1,-0.824
